This is an account of results in PubChem BioAssay AID1224903 (Bradner/Qi Labs at DFCI, 2016).

The structures appear in SMILES notation. Several values for one entry are separate records, joined by “and”; a condition that tells them apart may be missing. Equal values may be shown once. Out of some 66,000 compounds screened, about 720 (1.1%) were called active. Cut-off read from the data, not from the text of the source: active = normalised signal below about 0.5; inactive = the rest, inconclusive results apart. The sample as a whole holds a higher share of actives than the screen did.

Sequence of Chromobox protein homolog 7 (Homo sapiens) (O95931 whole entry, looked up): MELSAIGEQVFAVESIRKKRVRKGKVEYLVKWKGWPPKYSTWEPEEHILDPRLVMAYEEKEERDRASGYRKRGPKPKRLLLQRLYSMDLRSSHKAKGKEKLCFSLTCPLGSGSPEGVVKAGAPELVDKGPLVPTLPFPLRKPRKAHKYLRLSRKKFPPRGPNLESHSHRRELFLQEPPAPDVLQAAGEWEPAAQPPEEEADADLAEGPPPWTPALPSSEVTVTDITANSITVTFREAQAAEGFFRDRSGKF

The experiment concerns the target Chromobox protein homolog 7 (Homo sapiens) (UniProt O95931). Nature of the experiment: blockers of CBX7 binding to H3K27me3 peptide – biochemical, AlphaScreen, primary screen (AID 1224903). The conditions noted are these: AlphaScreen His6-CBX7 / biotin-H3K27me3 peptide binding, stronger effect = lower value; z-score: measured here: z-score of CBX7 signal. In general terms: Alpha assays give light when donor and acceptor beads are brought close together.
For the compound `CCOC(=O)c1cc(-c2ccccc2)n(-c2cccc(C(=O)Nc3nccs3)c2)c1C`, the normalised signal (fraction of DMSO) is 0.944 (inactive) and the z-score is -1.01.
As to `COc1ccc(CCNC(=O)CSc2nc3ccccc3nc2Cc2ccc(F)cc2)cc1OC`, the normalised signal (fraction of DMSO) is 0.48 (active) and the z-score is -8.99.
Take `Cc1c(CNC2CCCCC2C)c(C(=O)O)c(C)n1Cc1ccccc1` (centres undefined): the normalised signal (fraction of DMSO) is 1.01 (inactive) and the z-score turned out to be 0.18.
As for `Cc1ccc(-c2nnc(SCC(=O)Nc3cc(C)on3)o2)cc1`, the normalised signal (fraction of DMSO) was 1.19 (inactive) and the z-score is 2.87.
On to `Cc1cc(N2CCCCC2)nc2ccc(NC(=O)CCC(=O)N3CCN(c4ccc(F)cc4)CC3)cc12`, for which the normalised signal (fraction of DMSO) is 1.05 (inactive) and the z-score is 0.868.
`COc1cccc(Nc2nc(-c3ccc(Cl)cc3)cs2)c1`: the normalised signal (fraction of DMSO) was 0.908 (inactive) and 0.897 (inactive); the z-score is -1.58 and -2.88.
Turning to `COc1ccc(-c2nnc(NC(=O)c3ccc(S(=O)(=O)N4CC(C)OC(C)C4)cc3)o2)c(OC)c1` (centres undefined), the normalised signal (fraction of DMSO) was 0.629 (inactive) and the z-score was -8.38.
For the compound `O=S1(=O)N=C(N2CCCCC2)c2ccccc21`, the normalised signal (fraction of DMSO) is 1.07 (inactive) and the z-score was 2.
With `CCOC(=O)c1cnc2c(C)cc(C)cc2c1Nc1ccccc1CC`, the normalised signal (fraction of DMSO) is 1.15 (inactive) and the z-score was determined as 1.45.
For `Cc1ccc(-c2nc(Nc3cccc(C(F)(F)F)c3)c3ccccc3n2)cc1`, the normalised signal (fraction of DMSO) is 1.08 (inactive) and the z-score worked out at 1.39.
`COc1ccc(Cn2c(=O)c3cccnc3n(Cc3ccc(C)cc3)c2=O)cc1`: the normalised signal (fraction of DMSO) was 1.11 (inactive) and the z-score is 1.94.
`O=C(Nc1ccc(-c2nc3ccccc3o2)c(O)c1)c1cccc(F)c1`: the normalised signal (fraction of DMSO) was 1.11 (inactive) and the z-score was 2.16.
On to `COc1ccccc1NC(=O)Cn1ccc2ccccc2c1=O`, for which the normalised signal (fraction of DMSO) is 0.981 (inactive) and the z-score is -0.168.
The corresponding values for `CCOc1ccc2nc(NC(=O)c3ccc(OC)cc3)sc2c1` are 1.05 (inactive) and 1.46.
Consider `COc1ccc(CNc2ccc3c(c2)ncn3C(C)(C)C)c(OC)c1`, for which the normalised signal (fraction of DMSO) is 0.589 (inactive) and the z-score was -11.8.
The corresponding values for `Cc1ccc(Nc2nc(-c3ccccc3)c3cc(Cl)ccc3n2)cc1` are 1.7 (inactive) and 11.8.
As to `C=CCN(CC=C)S(=O)(=O)c1ccc(C(=O)Nc2nnc(-c3cccs3)o2)cc1`, the normalised signal (fraction of DMSO) is 0.877 (inactive) and the z-score is -3.03.
In the case of `Cc1ccc(CNc2oc(-c3ccc(F)cc3)nc2C#N)cc1`, the normalised signal (fraction of DMSO) is 0.934 (inactive) and the z-score came out at -2.3.
`Cc1ccc2[nH]c(C)c(CCNS(=O)(=O)c3ccc(C)c(C)c3C)c2c1`: the normalised signal (fraction of DMSO) is 0.951 (inactive) and the z-score came to -0.467.
On to `Cc1cc(C)cc(OC(C)C(=O)N(Cc2ccc(Cl)cc2)C2CCS(=O)(=O)C2)c1` (centres undefined), for which the normalised signal (fraction of DMSO) was 0.978 (inactive) and the z-score was -0.282.
Take `COc1ccc(Cl)cc1NC(=O)C1c2cc(OC)c(OC)cc2C(=O)N(C)C1c1ccccc1F` (centres undefined): the normalised signal (fraction of DMSO) was 1.06 (inactive) and the z-score came out at 1.16.
Take `CN(C)S(=O)(=O)c1ccc(C(=O)Nc2nnc(-c3ccccc3Cl)o2)cc1`: the normalised signal (fraction of DMSO) was 0.145 (active) and the z-score is -14.4.
